Test [1] is described as follows: NCI Yeast Anticancer Drug Screen. Data for the rad50 strain (AID 155).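 Further: 0% = growth of vehicle-only cultures of the same strain.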 Conditions: S. cerevisiae rad50 strain growth inhibition, hits give high values. In a few lines: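 Cells are treated with compound, grown, and their growth is then scored against vehicle-only cultures of the same repair-deficient yeast strain.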
Test [2] is described as follows: NCI Yeast Anticancer Drug Screen. Data for the mec2-1 strain (AID 157). As to conditions: S. cerevisiae mec2-1 strain, hits give high values. The procedure, abridged: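 Mutant yeast (mec2-1) grown with compound; growth inhibition relative to vehicle control reported.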
A short description of test [3]: NCI Yeast Anticancer Drug Screen. Data for the sgs1 mgt1 strain (AID 161).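 Further: 0% = growth of cultures given vehicle only.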 As to conditions: S. cerevisiae sgs1 mgt1 strain, hits give high values. The procedure, abridged: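 Yeast cells carrying a defined DNA-repair defect were exposed to test compounds. Growth inhibition was measured relative to vehicle-treated controls.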
Test [4] is described as follows: NCI Yeast Anticancer Drug Screen. Data for the cln2 rad14 strain (AID 165).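 Further: 0% = growth equal to vehicle treated cultures.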 Conditions: S. cerevisiae cln2 rad14 strain, hits give high values. In a few lines: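 Readout is yeast growth inhibition versus vehicle-treated controls, using a strain with cln2 and rad14 alterations exposed to compound.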
Test [5] can be described thus: NCI Yeast Anticancer Drug Screen. Data for the bub3 strain (AID 167). Conditions: S. cerevisiae bub3 mutant strain, hits give high values. In a few lines:
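Part of a panel of yeast mutants defective in DNA damage repair or cell cycle regulation. Each strain is grown with compound, and inhibition is calculated relative to solvent-treated cultures.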

The nature of test [6]: NCI Yeast Anticancer Drug Screen. Data for the mlh1 rad18 strain (AID 175). Conditions: S. cerevisiae mlh1 rad18 strain growth inhibition, hits give high values. The procedure, abridged:
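Genetically defined yeast (DNA repair-deficient) exposed to compounds; growth inhibition determined relative to vehicle.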

Setting [7] is: at 5.0 µM (retest, dose inferred, filed as 0.5).
The mark [8] stands for this setting: at 50.0 µM (retest, dose inferred, filed as 5.0).

Molecules are shown by their SMILES. This is part of a sample that, as a whole, favours compounds with a hit. Of some 79,000 tested, about 15% had one in any assay. Values without a mark were called inactive. Active and inactive are the calls of the source. No stated cut-off is given here; in the data, active means growth inhibition above about 70%; inactive means the rest.

Turning to `CCC(=O)c1cc([N+](=O)[O-])c(Br)s1`, the growth inhibition is 99% (active) in test [1] (setting [7]); 99% (active) in test [1] (setting [8]); 99.7% (active) in test [1] (at 50.0 µM); 99% (active) in test [2] (setting [7]); 100% (active) in test [2] (setting [8]); 99.6% (active) in test [2] (at 50.0 µM). Besides, the growth inhibition in test [3] (setting [7]) was 100% (active); in test [3] (setting [8]), 100% (active); in test [3] (at 50.0 µM) it was 99.6% (active); in test [4] (setting [7]), 99% (active); in test [4] (setting [8]), 99% (active); in test [4] (at 50.0 µM), 98.8% (active). In addition, the growth inhibition is 100% (active) in test [5] (setting [7]); 99% (active) in test [5] (setting [8]); 99.5% (active) in test [5] (at 50.0 µM); 99% (active) in test [6] (setting [7]); 99% (active) in test [6] (setting [8]); 99.5% (active) in test [6] (at 50.0 µM).
`O=C(Cc1nc2cc(Cl)c(Cl)cc2nc1CC(=O)c1cccnc1)c1cccnc1`: the growth inhibition was -7% in test [1] (setting [7]); 96% (active) in test [1] (setting [8]); 96.3% (active) in test [1] (at 50.0 µM); -17% in test [2] (setting [7]); 96% (active) in test [2] (setting [8]); 98.2% (active) in test [2] (at 50.0 µM). Moreover, the growth inhibition is -12% in test [3] (setting [7]); 97% (active) in test [3] (setting [8]); 92.6% (active) in test [3] (at 50.0 µM); -5% in test [4] (setting [7]); 98% (active) in test [4] (setting [8]); 94.3% (active) in test [4] (at 50.0 µM). Besides, the growth inhibition in test [5] (setting [7]) is -1%; in test [5] (setting [8]), 98% (active); in test [5] (at 50.0 µM), 95.4% (active); in test [6] (setting [7]) it was -2%; in test [6] (setting [8]), 98% (active); in test [6] (at 50.0 µM), 97.8% (active).
As to `NCCCN(CCCN)CCCNCc1c2ccccc2c(CNCCCN(CCCN)CCCN)c2ccccc12`, the growth inhibition was 88% (active) in test [1] (setting [7]); 99% (active) in test [1] (setting [8]); 90.6% (active) in test [1] (at 50.0 µM); 62% in test [2] (setting [7]); 99% (active) in test [2] (setting [8]); 93% (active) in test [2] (at 50.0 µM). The growth inhibition in test [3] (setting [7]) was 67%; in test [3] (setting [8]), 98% (active); in test [3] (at 50.0 µM), 93.3% (active); in test [4] (setting [7]), 36%; in test [4] (setting [8]), 98% (active); in test [4] (at 50.0 µM), 92.7% (active). The growth inhibition is 89% (active) in test [5] (setting [7]); 99% (active) in test [5] (setting [8]); 92.6% (active) in test [5] (at 50.0 µM); 96% (active) in test [6] (setting [7]); 99% (active) in test [6] (setting [8]); 91.1% (active) in test [6] (at 50.0 µM).
For `O=C(Nc1cccc(C(F)(F)F)c1)Oc1ccc(Cl)c2cccnc12`, the growth inhibition in test [1] (setting [7]) is 77% (active); in test [1] (setting [8]), 98% (active); in test [1] (at 50.0 µM), 89.8% (active); in test [2] (setting [7]), 66%; in test [2] (setting [8]), 99% (active); in test [2] (at 50.0 µM), 91.8% (active). In addition, the growth inhibition was 98% (active) in test [3] (setting [7]); 99% (active) in test [3] (setting [8]); 92.8% (active) in test [3] (at 50.0 µM); 90% (active) in test [4] (setting [7]); 98% (active) in test [4] (setting [8]); 88.9% (active) in test [4] (at 50.0 µM). Moreover, the growth inhibition in test [5] (setting [7]) is 94% (active); in test [5] (setting [8]) it was 99% (active); in test [5] (at 50.0 µM), 91.7% (active); in test [6] (setting [7]) it was 71% (active); in test [6] (setting [8]), 99% (active); in test [6] (at 50.0 µM), 91.7% (active).
`NNc1cccc([N+](=O)[O-])c1`: the growth inhibition is 12% in test [1] (setting [7]); 68% in test [1] (setting [8]); 76.8% (active) in test [1] (at 50.0 µM); 0% in test [2] (setting [7]); 71% (active) in test [2] (setting [8]); 84.2% (active) in test [2] (at 50.0 µM). Further, the growth inhibition in test [3] (setting [7]) was 10%; in test [3] (setting [8]), 50%; in test [3] (at 50.0 µM), 57.2%; in test [4] (setting [7]) it was 24%; in test [4] (setting [8]), 67%; in test [4] (at 50.0 µM) it was 72.6% (active). Moreover, the growth inhibition in test [5] (setting [7]) was -6%; in test [5] (setting [8]), 94% (active); in test [5] (at 50.0 µM) it was 81.8% (active); in test [6] (setting [7]), 11%; in test [6] (setting [8]), 94% (active); in test [6] (at 50.0 µM), 78% (active).
With `CCOc1cc2c(cc1O)/C(=N\OC)C[C@@H]1[C@@H]2CC[C@]2(C)[C@@H](O)CC[C@@H]12`, the growth inhibition is 16% in test [1] (setting [7]); 59% in test [1] (setting [8]); 13.9% in test [1] (at 50.0 µM); 0% in test [2] (setting [7]); 42% in test [2] (setting [8]); -2.45% in test [2] (at 50.0 µM). In addition, the growth inhibition in test [3] (setting [7]) was 5%; in test [3] (setting [8]), 86% (active); in test [3] (at 50.0 µM) it was 9.8%; in test [4] (setting [7]), 23%; in test [4] (setting [8]), 67%; in test [4] (at 50.0 µM), 24.8%. The growth inhibition was 25% in test [5] (setting [7]); 71% (active) in test [5] (setting [8]); 13.6% in test [5] (at 50.0 µM); 16% in test [6] (setting [7]); 68% in test [6] (setting [8]); 79.1% (active) in test [6] (at 50.0 µM).
With `CCCCCCCCCCCCCCCCCC1=NCCCN1CCO`, the growth inhibition was 7% in test [1] (setting [7]); 6% in test [1] (setting [8]); 96.8% (active) in test [1] (at 50.0 µM); 5% in test [2] (setting [7]); 5% in test [2] (setting [8]); 87.5% (active) in test [2] (at 50.0 µM). The growth inhibition in test [3] (setting [7]) was 14%; in test [3] (setting [8]) it was 8%; in test [3] (at 50.0 µM), 40%; in test [4] (setting [7]) it was 9%; in test [4] (setting [8]), 5%; in test [4] (at 50.0 µM) it was -41.6%. In addition, the growth inhibition in test [5] (setting [7]) was 4%; in test [5] (setting [8]), 7%; in test [5] (at 50.0 µM), 61.1%; in test [6] (setting [7]) it was 23%; in test [6] (setting [8]), 7%; in test [6] (at 50.0 µM) it was 83% (active).
In the case of `CCN(CC)CC(O)c1cc(-c2ccc(Cl)cc2)nc2cc(Cl)ccc12` (stereo not given), the growth inhibition in test [1] (setting [7]) was 2%; in test [1] (setting [8]), 99% (active); in test [1] (at 50.0 µM), 98% (active); in test [2] (setting [7]), -3%; in test [2] (setting [8]), 100% (active); in test [2] (at 50.0 µM), 93.9% (active). Moreover, the growth inhibition in test [3] (setting [7]) was -1%; in test [3] (setting [8]), 99% (active); in test [3] (at 50.0 µM), 99.7% (active); in test [4] (setting [7]), -2%; in test [4] (setting [8]) it was 99% (active); in test [4] (at 50.0 µM) it was 47.9%. Moreover, the growth inhibition was -3% in test [5] (setting [7]); 99% (active) in test [5] (setting [8]); 78.5% (active) in test [5] (at 50.0 µM); 11% in test [6] (setting [7]); 99% (active) in test [6] (setting [8]); 98.3% (active) in test [6] (at 50.0 µM).
`C[n+]1ccccc1C[n+]1ccccc1`: the growth inhibition in test [1] (setting [7]) is 4%; in test [1] (setting [8]), 28%; in test [1] (at 50.0 µM), 67.4%; in test [2] (setting [7]), 5%; in test [2] (setting [8]) it was 17%; in test [2] (at 50.0 µM) it was 36.1%. Also, the growth inhibition is 1% in test [3] (setting [7]); 35% in test [3] (setting [8]); 66.8% in test [3] (at 50.0 µM); 6% in test [4] (setting [7]); 14% in test [4] (setting [8]); -10.1% in test [4] (at 50.0 µM). Further, the growth inhibition is 2% in test [5] (setting [7]); 20% in test [5] (setting [8]); 26.2% in test [5] (at 50.0 µM); 15% in test [6] (setting [7]); 17% in test [6] (setting [8]); 53.9% in test [6] (at 50.0 µM).
Turning to `CCc1cccc(CC)c1N1C(=O)C=CC1=O`, the growth inhibition in test [1] (setting [7]) was 45%; in test [1] (setting [8]), 78% (active); in test [1] (at 50.0 µM), 92.7% (active); in test [2] (setting [7]), 45%; in test [2] (setting [8]), 89% (active); in test [2] (at 50.0 µM) it was 94.2% (active). Besides, the growth inhibition was 99% (active) in test [3] (setting [7]); 100% (active) in test [3] (setting [8]); 94% (active) in test [3] (at 50.0 µM); 88% (active) in test [4] (setting [7]); 99% (active) in test [4] (setting [8]); 92.1% (active) in test [4] (at 50.0 µM). Moreover, the growth inhibition was 100% (active) in test [5] (setting [7]); 100% (active) in test [5] (setting [8]); 92.6% (active) in test [5] (at 50.0 µM); 38% in test [6] (setting [7]); 87% (active) in test [6] (setting [8]); 93.3% (active) in test [6] (at 50.0 µM).
